Records with an inconclusive call do not appear. The source made the active and inactive calls. Calls come from the whole dose curve.
% is set by controls: 0 for no effect and ±100 for the full control effect; potency is the fitted concentration of half-maximal effect.

This experiment is described as follows: qHTS assay for small molecule disruptors of the mitochondrial membrane potential - 1 hr assay (AID 651754). Note: nearly all actives have a fitted effect of over 35% in size. Particulars: series mostly up to 92.2 µM; ratio change, negative = depolarisation: at the top concentration. An excerpt: National Center for Advancing Translational Sciences [NCATS]
NIH Chemical Genomics Center [NCGC]
National Institutes of Environmental Health Sciences [NIEHS]
National Toxicology Program [NTP]
Mitochondrial membrane potential (MMP), one of the parameters for mitochondrial function, is generated by mitochondrial electron transport chain that creates an electrochemical gradient by a series of redox reactions. This gradient drives the synthesis of ATP, a crucial molecule for various cellular processes. Measuring MMP in living cells is commonly used to assess the effect of chemicals on mitochondrial function. […] The dye accumulates in the mitochondria of healthy cells as aggregates, with red fluorescence. The mitochondrial potential collapses and the dye can no longer accumulate in the mitochondria and remains in the cytoplasm in monomers, with green fluorescence.
2,000 HepG2 cells in 5 uL/well were dispensed into black, clear-bottom 1536-well plates using a Multidrop Combi (Thermo Scientific) dispenser. The assay plates were incubated overnight at 37C to allow cells to attach to the wells, followed by the transfer of 23 nL compound or DMSO vehicle by a pin tool (Kalypsys). The plates were incubated for 1 hr at 37C and 5% CO2, followed by the addition of 5 uL of 2X Mito-MPS dye (BD Biosciences) into each well using Flying Reagent Dispenser (Aurora Discovery) and then following 30 min incubation at 37C. Fluorescence intensity (490nm excitation and 535nm emission for monomers; and 540nm excitation and 590nm emissions for aggregates) was measured using an Envision plate reader.
In general terms: qHTS replaces the single test concentration by a dilution series.
Take `Nc1nc2ccc([N+](=O)[O-])cc2s1`: the Potency is 16.8 µM (active).
Still for that read-out and setting: to `N=C1N=C(N)c2cc3ccccc3cc21` belongs 6.68 µM (active).
Consider `COc1cc(CNC(=O)CCCC/C=C/C(C)C)ccc1O`, for which the “ratio change, negative = depolarisation” value is -15.2% (inactive).
Regarding `Nc1ccc(O)c([N+](=O)[O-])c1`, the Potency was 33.5 µM (active).
With `CN1CCC[C@H]1c1cccnc1`, the “ratio change, negative = depolarisation” value was 1.58% (inactive).
On the same count and under the same terms, to `CC(C)NCC(O)COc1cccc2ccccc12` (centres undefined) belongs 9.25% (inactive).
As to `CN(C)c1ccc(N=NS(=O)(=O)O)cc1`, the Potency is 15 µM (active).
Still for that read-out and setting: to `CN(C)c1ccc(C(=C2C=CC(=[N+](C)C)C=C2)c2ccccc2)cc1` belongs 0.75 µM (active).
For `CCCCCCCCCCCCCCCCCC(=O)O`, the “ratio change, negative = depolarisation” value was 1.08% (inactive).
The same measure, in the same setting: to `C#C[C@]1(O)CC[C@H]2[C@@H]3CCc4cc(O)ccc4[C@H]3CC[C@@]21C` belongs -17% (inactive).
Same read-out and setting: to `c1cnc2c(c1)ccc1cccnc12` belongs 0.772% (inactive).
Consider `O=C(O)c1cc(O)c(O)c(O)c1`, for which the “ratio change, negative = depolarisation” value was 2.83% (inactive).
On to `O=C1CN(/N=C/c2ccc([N+](=O)[O-])o2)C(=O)N1`, for which the Potency is 37.6 µM (active).
As for `COc1cc(/C=C/C(=O)CC(=O)/C=C/c2ccc(O)c(OC)c2)ccc1O`, the Potency was 3.76 µM (active).

Source of the values: PubChem BioAssay (NCATS).
